According to PubChem BioAssay (NCI):
This is part of a sample that, as a whole, favours compounds with a hit. Of some 83,000 tested, about 20% had one in any assay.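 The endpoint reported here, percent growth, reads 100 for growth as untreated, 0 for no net growth and -100 for all cells dead.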 Unmarked numbers belong to inactive results. Active and inactive are the calls of the source.

tested on: HCT-116 colon; assay: NCI-60 one-dose screen, 48 h (100 = growth as untreated, 0 = no growth, -100 = all killed); conditions: 10 µM
Description: Growth inhibition of the HCT-116 human tumor cell line is measured as a screen for anti-cancer activity. Cells are grown in 96 well plates and exposed to the test compound for 48 hours. Compounds are tested at a single concentration, which is 10^-5 M for most compounds. The reported endpoint is percent growth (GI% or GIPRCNT), where numbers from 0 - 100% represent growth inhibition, and numbers from -100% - 0 represent cell death. For example, a value of 40 represents 60% growth inhibition. A value of 0 means no net growth occurred over the course of the experiment. A value of -40 indicates 40% of cells at the beginning of the experiment died by the end of the experiment. A value of -100 means all cells are dead at the end of the experiment.
NCI-60 Human Tumor Cell Lines Screen was performed using the standard one-dose NCI protocol, which is described in more detail at https://dtp.cancer.gov/discovery_development/nci-60/default.htm.
Compounds with GIPRCNT values below 10 were considered active. Activity score was based on GIPRCNT using the following formula: […]
Score is 0 for GIPRCNT values of 100 or above, 50 for GIPRCNT values of 0, and 100 for GIPRCNT values of -100.

Row | Structure (SMILES) | growth
1 | O=C(Nc1ccc(OCc2ccc(F)cc2)cc1)Nc1ccc(Cl)c(C(F)(F)F)c1 | 4.96% (active)
2 | COc1ccc(Cn2cc(C#N)c(N)c2C(C)=O)c(OC)c1 | 99.2%
3 | Cc1ccc(S(=O)(=O)N2CCN(S(=O)(=O)c3oc(-c4ccccc4)nc3C#N)CC2)cc1 | 84.6%
4 | O=C(Nc1ccc(OCc2ccc(Cl)cc2)cc1)Nc1ccc(Cl)c(C(F)(F)F)c1 | 3.96% (active)
5 | O=[N+]([O-])c1cccc(-c2nnc3c(/C=C/c4ccccc4O)nc4ccccc4n23)c1 | 56.4%
6 | O=C(CC(=O)Nc1ccc(Oc2ncnc3scc(Nc4n[nH]c(=S)s4)c23)cc1)Nc1ccc(Br)cc1 | 107%
7 | Cn1cc(-c2nnc(N)nc2-c2c[nH]c3ccc(F)cc23)c2cc(Br)cnc21 | 59.2%
8 | Cn1cc(-c2nnc(N)nc2-c2c[nH]c3ccccc23)c2cc(Br)cnc21 | 22.8%
9 | COc1ccc(C2c3sc4ccc(C)cc4c3Oc3nc[nH]c(=O)c32)cc1 (stereo not given) | 90.2%
10 | Cn1cc(/C=C(/SS/C(=C/c2cn(C)c3cccc(C(=O)O)c23)C(=O)O)C(=O)O)c2c(C(=O)O)cccc21 | 118%
11 | COc1cccc(O)c1/C=C1\SCc2cc3c(OC)cccc3[o+]c21 | 107%
12 | O=C(CSc1nc2ccccc2c(=O)n1-c1ccc(Cl)cc1)Nc1ccc(-c2nc3ccc([N+](=O)[O-])cc3[nH]2)cc1 | 19.1%
13 | COc1ccc(C(=O)COc2ccc(NC(=O)Nc3ccc(Cl)c(C(F)(F)F)c3)cc2)cc1 | 25.9%
14 | COC(=O)CNC(=O)COc1c(OC)c(OC)cc2oc(-c3cccc(C(=O)Nc4ccc(Cl)cc4)c3)cc(=O)c12 | 43.8%
15 | COc1cc(Nc2nc(O)c(/C=C3\C=Nc4ccccc43)s2)cc(OC)c1OC | -59.2% (active)
16 | O=C(CSc1nc2ccccc2c(=O)n1-c1ccc(Cl)cc1)Nc1ccc(-c2nc3ccccc3[nH]2)cc1 | -84.3% (active)
17 | O=C(c1ccc(Cl)cc1)C(c1c[nH]c2ccccc12)c1c[nH]c2ccccc12 | -91.4% (active)
18 | Cc1ccc2c(c1)C(=O)/C(=C/c1c[nH]c3ccccc13)S2 | 14.2%
19 | CCOC(=O)c1ccc(NC(=O)CSC(CC(=O)c2sc(Nc3ccccn3)nc2C)c2ccccc2F)cc1 (stereo not given) | 1.05% (active)
20 | COc1ccc(C(=O)COc2ccc(NC(=O)Nc3ccccc3)cc2)cc1 | 91%

Row | Structure (SMILES) | growth
21 | C#CCOc1cc(N(CC)CC)ccc1C(C(=O)NC(C)(C)C)N(C(=O)C1CCc2cc(F)ccc2O1)c1ccc(F)cc1F (stereo not given) | 24.7%
22 | O=C1S/C(=C\c2ccc([N+](=O)[O-])cc2)C(=O)N1CCN1CCCCC1 | 105%
23 | CC1(C)CC(=O)C2=C(C1)N(Cc1ccc(C(=O)O)cc1)C1=C(C(=O)CC(C)(C)C1)C2c1ccc(Cl)cc1 | 106%
24 | O=C(c1ccc(F)cc1)C(c1c[nH]c2ccccc12)c1c[nH]c2ccccc12 | 7.24% (active)
25 | COc1ccc(C2c3sc4ccc(C)cc4c3Oc3nc(N)nc(N)c32)cc1 (stereo not given) | 86.9%
26 | CCOC(=O)C1=C(N)N(c2ccc(C)cc2)C2=C(C(=O)CC(C)(C)C2)C1c1ccccc1Br (stereo not given) | 40.6%
27 | O=C(c1ccccc1)c1ccc2nc(-c3ccccc3Br)[nH]c2c1 | -38.8% (active)
28 | COc1cc2oc(-c3cccc(C(=O)Nc4ccc(Cl)cc4)c3)cc(=O)c2c(OCCN)c1OC | -90.3% (active)
29 | Cc1ccc(COc2ccc(NC(=O)Nc3ccc(Cl)c(C(F)(F)F)c3)cc2)cc1 | 69.7%
30 | COc1ccc(OC)c(-n2cc(C#N)c(N)c2C(=O)c2ccc(Cl)cc2Cl)c1 | 29.4%
31 | CCn1c(SCC(=O)Nc2ccc(-c3nc4ccccc4[nH]3)cc2)nc2ccccc2c1=O | -81.4% (active)
32 | Fc1ccc(/C=C/c2nc3ccccc3n3c(-c4ccc(Cl)cc4)nnc23)cc1 | 41.8%
33 | O=C(Nc1ccc(OCC(=O)c2ccc(Cl)cc2)cc1)Nc1ccc(Cl)c(C(F)(F)F)c1 | 50.8%
34 | Cc1ccc2c(c1)C(=O)/C(=C/c1ccc([N+](=O)[O-])cc1)S2 | 14.3%
35 | COc1ccc(Cc2nn(CC(=O)N/N=C/c3ccc(Br)cc3)c(=O)c3c(C)noc23)cc1 | 0.469% (active)
36 | O=C(CC(=O)Nc1ccc(Oc2ncnc3scc(Nc4n[nH]c(=S)s4)c23)cc1)Nc1ccc(Cl)cc1 | 92.5%
37 | COc1cccc(C(=O)CSc2nc(-c3ccc(OCc4ccccc4)c(OC)c3)c(C#N)c(=O)[nH]2)c1 | 99.6%
38 | Cc1cc(N=C2NC(=O)S/C2=C\c2ccc(F)cc2)n[nH]1 | -51.5% (active)
39 | CCOc1ccc(/C=N/NC(=O)Cn2nc(Cc3ccc(OC)cc3)c3onc(C)c3c2=O)cc1 | -23.3% (active)
40 | C#C[C@]1(O)CC[C@H]2[C@@H]3CC=C4c5sc(Nc6cc(C)cc(C)n6)nc5CC[C@]4(C)[C@H]3CC[C@@]21C | -56.1% (active)
